KKLEB tox = cytotoxicity in KKLEB CF airway cells, primary screen, cytotoxicity control for CF NF-kB inhibitor project, cell-based, uHTS, fluorescence assay plates | KKLEB CF airway cells viability, ATPlite luminescence, overnight; active compounds read low; cells stimulated with P. aeruginosa culture filtrate | activity change (cytotoxicity), % at 5 µM | 0.36% of 360,000 active | AID 602141, 2011;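 active means corrected activity change at or below -50% at 5 µM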
CF NFkB inh = inhibitors of PAF-induced NF-kB signaling, primary screen, cell-based, GFP fluorescence, uHTS | KKLEB NF-kB-GFP reporter, GFP fluorescence overnight | AID 588850, 2011 | 0.86% of 360,000 active | inhibition, % at 5 µM;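 active means at least 50% inhibition at 5 µM, scaled per plate between neutral and stimulator controls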;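 further: PAF is a Pseudomonas aeruginosa culture filtrate used as stimulus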
TRPM1 prom inh = inhibitors of MITF-dependent TRPM1 promoter reporter, primary screen, cell-based, SK-MEL-5, single point, luciferase; 0.83% of 330,000 active; SK-MEL-5 TRPM1 promoter luciferase, 24 h; inhibition, % at 12.5 µM; AID 488899, 2010;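 active means mean inhibition across replicates of 60% or more, whatever share of single replicates reaches that level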
Shn3 3UTR inh = reduction of Shn3 3'UTR firefly luciferase signal, primary screen, Schnurri-3 inhibitor project, cell-based, Clone20 osteoblasts, set 2. inhibition, % at 12.5 µM. 0.52% of 360,000 active. Clone20 osteoblast Shn3 3'UTR firefly luciferase, 24 h;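 active means mean inhibition of at least 75% with every replicate also reaching 75%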
HIF-2a inh = HIF-2a reporter inhibitors, primary screen, luminescence, 786-0 RCC cells; 786-0 RCC cells HIF-2a reporter, luciferase luminescence, overnight; inhibition, % at 18.8 µM; 0.72% of 360,000 active;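 active means inhibition of the luminescence signal of 40% or more relative to plate controls, in a single-dose primary screen at 18.75 µM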
Peg3 prom inh = Peg3 promoter-driven luciferase inhibitors, primary screen, cell-based, HeLa, luciferase luminescence; HeLa PEG-Prom luciferase reporter, overnight; inhibition, % at 20 µM; 1.7% of 360,000 active;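 active means inhibition of at least 50% at 20 µM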
Mdm2 MdmX conf = retested Mdm2-MdmX interaction blockers, confirmation, cell-based, luminescence, single concentration, set 2 | AID 504601, 2011 | 99% of 740 active | inhibition, % at 8 µM | SaOS-2 split-luciferase Mdm2/MdmX complementation | shares compounds with HIF-2a inh;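 active means mean inhibition of the luminescence signal across two replicates at or above 26 percent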
Target sequence (O15151 whole entry, looked up): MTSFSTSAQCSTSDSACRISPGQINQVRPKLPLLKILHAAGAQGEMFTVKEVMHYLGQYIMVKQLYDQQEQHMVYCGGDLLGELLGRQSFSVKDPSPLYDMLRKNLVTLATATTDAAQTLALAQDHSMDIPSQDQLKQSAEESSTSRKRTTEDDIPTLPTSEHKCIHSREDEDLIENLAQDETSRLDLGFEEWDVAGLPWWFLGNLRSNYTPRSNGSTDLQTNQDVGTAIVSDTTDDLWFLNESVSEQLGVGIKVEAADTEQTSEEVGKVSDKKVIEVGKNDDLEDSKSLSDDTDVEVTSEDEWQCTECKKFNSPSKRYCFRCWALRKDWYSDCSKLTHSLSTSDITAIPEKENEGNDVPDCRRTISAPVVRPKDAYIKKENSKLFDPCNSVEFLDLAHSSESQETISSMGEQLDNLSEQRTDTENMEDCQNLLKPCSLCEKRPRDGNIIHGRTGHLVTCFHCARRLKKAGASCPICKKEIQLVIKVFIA
Target sequence (Q00987 whole entry, looked up): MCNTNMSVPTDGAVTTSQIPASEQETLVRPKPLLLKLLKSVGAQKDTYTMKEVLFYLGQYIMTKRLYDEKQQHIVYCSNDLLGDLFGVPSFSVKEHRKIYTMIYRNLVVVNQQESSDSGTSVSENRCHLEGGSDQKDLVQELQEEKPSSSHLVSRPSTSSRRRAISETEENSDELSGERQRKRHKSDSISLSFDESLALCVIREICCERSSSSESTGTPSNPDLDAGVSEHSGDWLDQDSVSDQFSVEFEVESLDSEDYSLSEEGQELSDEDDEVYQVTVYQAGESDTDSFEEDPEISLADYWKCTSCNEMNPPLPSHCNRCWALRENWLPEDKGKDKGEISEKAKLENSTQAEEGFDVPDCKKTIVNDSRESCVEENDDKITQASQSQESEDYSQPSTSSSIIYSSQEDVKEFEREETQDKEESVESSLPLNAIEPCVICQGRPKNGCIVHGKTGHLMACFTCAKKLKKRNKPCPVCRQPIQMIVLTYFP
HIF-2a conf = HIF-2a reporter inhibitor retest, confirmation, luminescence, 786-0 RCC cells | HIF-2a luciferase reporter luminescence, overnight | inhibition, % at 18.8 µM | 56% of 1,800 active | shares compounds with HIF-2a inh;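 active means mean inhibition across four replicates of at least 40 percent at the single tested concentration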
HIF-1a counter = HIF-1a luciferase reporter signal reduction – MiaPaCa-2 cells, single concentration, counter-screen for HIF-2a inhibitor project, confirmation. shares compounds with HIF-2a inh. 72% of 1,800 active. inhibition, % at 18.8 µM. MiaPaCa-2 HIF-1a luciferase reporter, desferoxamine, overnight. AID 651589, 2012;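 active means mean inhibition of the reporter signal across four replicates at the single tested dose of 50% or more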
Numbers stand for hits; – = inactive; · = no result given. Hits are enriched below; roughly 2.8% of the tested compounds scored in any of these assays.

SMILES | KKLEB tox | CF NFkB inh | TRPM1 prom inh | Shn3 3UTR inh | HIF-2a inh | Peg3 prom inh | HIF-2a conf | HIF-1a counter | others
CCC1CCCCN1S(=O)(=O)c1ccc(NC(=O)c2nc(S(C)(=O)=O)ncc2Cl)cc1 (stereo not given) | -74.1 | 87.4 | 104.5 | 96.5 | 75.4 | 106.6 | 100.2 | 100.7
CCCNC(=O)CSCc1nc(-c2ccc(SC)cc2)oc1C | – | – | – | – | – | – | · | ·
C=C(CN(C)C)C(=O)c1ccc(OC2OC(COC(C)=O)C(OC(C)=O)C(OC(C)=O)C2OC(C)=O)cc1 (stereo not given) | – | 60 | 115 | 98 | 89 | 100 | 96 | 105
Cc1c(N=C2NC(=O)/C(=C/c3ccc(O)cc3)S2)c(=O)n(-c2ccccc2)n1C | – | – | – | – | – | – | · | ·
CC(C)C[C@H]1CN([C@@H](Cc2ccc(O)cc2)CN2CCCC2CN2C(=S)NC[C@@H]2Cc2ccccc2)C(=S)N1CC1CCCCC1 (stereo not given in full) | · | · | · | · | – | · | · | ·
C=CS(=O)(=O)c1sc(Cl)c(N2CCOCC2)c1[N+](=O)[O-] | – | – | – | – | 65.8 | 106.2 | 75.0 | –
CC(Oc1ccc(Br)cc1)C(=O)N(Cc1ccccc1)c1c(N)n(Cc2ccccc2)c(=O)[nH]c1=O (stereo not given) | – | – | · | – | – | – | · | ·
Cc1ccc[n+](CC(=O)Nc2cc(C(F)(F)F)ccc2Cl)c1 | – | – | – | – | – | – | · | ·
CCOC(=O)c1c(C)nn(-c2ccc(NC(=O)c3c(C)noc3C)cc2)c1C | – | – | – | – | 66 | – | 80 | –
CCc1ccc(-c2nc(CS(=O)CC(=O)NCc3ccccc3)c(C)o2)cc1 (stereo not given) | – | – | – | – | 50 | 53 | 45 | 55
COc1cc(OC)c(C(=O)/C=C/c2ccc(OCc3ccccc3)c(OC)c2)c(OC)c1 | – | – | – | – | 46.4 | – | – | –
Cc1cc(C)c(NC(=S)NCC2CCN(C(C)c3ccccc3)C2)c(C)c1 (stereo not given) | – | – | – | – | – | – | · | ·
CCOC(=O)C(CC)(CC)C(=O)/C=C/c1cccc(Br)c1 | – | – | – | – | 86.5 | 109.0 | 69.4 | 104.5
Nc1ncnc2c1ncn2C1C=C(CO)C(O)C1O (stereo not given) | – | – | – | – | 43.5 | – | – | 81.1
O=C(NCc1ccccc1)C(c1ccc(-c2ccccc2)cc1)N1CCN(C(=O)C2CCCO2)CC1 (stereo not given) | · | · | · | · | – | · | · | ·
O=c1c(Cc2ccccc2)c(O)ccn1Cc1ccc2c(c1)OCO2 | – | – | – | – | – | – | · | ·
O=C(OCn1ncc(Cl)c(Cl)c1=O)c1cccc(C(F)(F)F)c1 | – | 77.9 | 93.6 | 96.8 | 93.3 | 103.9 | 96.6 | 105.2 | Mdm2 MdmX conf=103.2
COc1ccc(-c2c[n+]3c(n2-c2ccc(C)cc2)CCCCC3)cc1 | – | – | – | · | – | – | · | ·
O=C1Nc2ccccc2/C1=C/C(=O)c1cccs1 | – | – | – | – | 54 | – | – | –
Cc1c(NC(=O)c2cc(-c3ccccc3)nc3ccccc23)c(=O)n(-c2ccccc2)n1C | – | – | – | – | – | – | · | ·
Cc1ccsc1C(=O)Nc1ccc(OCc2ccccc2)cc1 | – | – | – | – | – | – | · | ·
CCC[C@H](CN[C@@H](CNC)[C@H](C)CC)NCCc1cc(C(F)(F)F)cc(C(F)(F)F)c1 | – | – | 103.4 | – | – | 99.3 | · | · | Mdm2 MdmX conf=103.0
